Molecules are shown by their SMILES. Records with an inconclusive call do not appear. The source made the active and inactive calls.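 The calls were made as follows, unless noted: active = viability increase at or above a cutoff of the median across tested compounds plus 3 SD (cut at about 8.5% in these data, passing the limit was not always enough); inconclusive = some gains above the cutoff, reason not given; inactive = the rest.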

Experiment [1] in a line: reducers of endogenous Her2 protein level, primary screen, SKBR3 breast tumor cells, AlphaScreen, ATP viability (AID 461;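 active = Her2 level under about 52% in both replicate screens, with viability over 70% of control, limit read from the data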;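 as to Her2 level: lower value means less Her2 protein in the cells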;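 as to viability: percent of carrier control wells set as 100% viability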). The conditions noted are these: 18-24 h, measured here: SKBR3 viability, ATP luminescence, at 10 µM. On the technique in general: Alpha assays give light when donor and acceptor beads are brought close together.
The target of experiment [2] is Receptor tyrosine-protein kinase erbB-2 (Homo sapiens) (UniProt P04626). The description is as above. The conditions noted are these: 18-24 h, at 10 µM, stronger effect = lower value.
A short description of experiment [3]: HUVEC growth inhibition – cell-based, human, primary screen (AID 575;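 active = viability at or below 30% in both replicate assays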;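 also: 100% = median of untreated cell wells with 0.1% DMSO on each plate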). The following applies: HUVEC proliferation, CellTiter-Glo luminescence, 72 h; at 10 µM; stronger effect = lower value.
Experiment [4] is described as follows: growth inhibitors of H69AR lung tumor, primary screen, human, duplicate replicates (AID 580;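 active = viability at or under a set limit in both replicates, limit being median viability minus 3 SD, cut at about 48% in these data, passing the limit was not always enough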;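 also: 100% = mean luminescence of untreated wells and 0% = no signal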). The following applies: H69AR lung tumor cells viability, ATP luminescence, 72 h; at 10 µM; stronger effect = lower value.
A short description of experiment [5]: reversal of MRP1-mediated doxorubicin resistance, pilot screen, H69AR cells, doxorubicin co-treatment (AID 601;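 active = viability loss from added drug above about 55%, and viability with drug at most 40%, in both replicates, limit read from the data, passing the limit was not always enough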). The conditions noted are these: CellTiter-Glo, 72 h, at 10 µM; for differential viability (reversal): stronger effect = higher value. (Cellular ATP, detected with luciferase, serves as a proxy for viable cell number.)
Experiment [6] can be described thus: 384-well plate pilot, post-Golgi transport modulator project, inhibition of yeast transport mutant growth (AID 636; in the data active = inhibition above about 31%). The following applies: absorbance 615 nm, about 18 h, stronger effect = higher value.
The nature of experiment [7]: growth suppression of yeast trafficking mutant, preliminary HTS, modulators of trafficking downstream of Golgi apparatus project, 1536-format plate, OD 615 nm (AID 637; in the data active = inhibition above about 30%). The following applies: yeast transport mutant growth, absorbance 615 nm, 18 h; stronger effect = higher value.
The nature of experiment [8]: OD615 S. cerevisiae growth inhibition, permissive medium, pilot counter-assay, permissive growth control for S. cerevisiae lifespan shortening project (AID 705;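 active = growth inhibition above 25% in both replicates, a cutoff set 3 SD above the mean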). The following applies: OD615, 24 h, at 10 µM, stronger effect = higher value.
The nature of experiment [9]: Restrictive medium S. cerevisiae growth inhibition, OD615, pilot screen of yeast lifespan reduction project, restrictive growth control (AID 706;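 active = growth inhibition above a set limit, 3 SD over mean compound inhibition, in both replicates, cut at about 43% in these data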;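 also: modified DeaD lifespan yeast strain shifted to restrictive glucose medium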). The following applies: OD615, 48 h, at 10 µM, stronger effect = higher value.
The nature of experiment [10]: viability gain of MRP-1-high H69AR cells under doxorubicin, pilot screen, MRP-1 activator project, CellTiter-Glo, duplicate (AID 807).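 Also: compound pretreatment 18-22 h then 72 h combined with doxorubicin; 0% = doxorubicin alone and 100% = vehicle without doxorubicin.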 The conditions noted are these: H69AR viability with doxorubicin, CellTiter-Glo luminescence; at 10 µM; stronger effect = higher value.
Experiment [11] in a line: growth suppression of beta-catenin knockout HCT116, pilot screen, human colon tumor cells (AID 823;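 active = cell viability at or below a set limit in both duplicate runs, the limit being the all-compound median minus 4 SD, cut at about 23% in these data, passing the limit was not always enough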;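 also: 0% = wells killed by 20 µM Hyamine and 100% = untreated DMSO cell wells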). The following applies: CellTiter-Glo, 60 h, at 10 µM, stronger effect = lower value.
Experiment [12] in a line: growth suppression of PTEN-deleted HCT116, pilot screen, cell-based, HCT116 clonal line, CellTiter-Glo (AID 824;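 active = viability at or below 27.92% in each of two runs, the all-compound median minus 4 SD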;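 also: 0% = 20 µM Hyamine control and 100% = vehicle cell control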). The following applies: 60 h, at 10 µM, stronger effect = lower value.
Experiment [13] can be described thus: inhibitors of the yeast RAM network, pilot screen, dse1pr::URA3 reporter, 5-FOA selection (AID 869;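 active = inhibition over a set limit, the all-compound mean plus 3 SD, in both replicate runs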;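 also: 0% = DMSO wells with no growth and 100% = 10 µM 1-NA-PP1 with full growth; RAM network block rescues cells from 5-FOA so hits raise OD615 growth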). The conditions noted are these: S. cerevisiae dse1pr::URA3 5-FOA growth, OD615, 2 d; at 10 µM; stronger effect = higher value; strain carries analog-sensitive mutant Cbk1 kinase.
Experiment [14] can be described thus: RAM signaling pathway blockade in yeast – S. cerevisiae, Pdr1DBD-CYC8 efflux-inhibited sensitized strain, primary screen (AID 1298;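 active = RAM network inhibition above 8.4% in each of two replicates, 3 SD over the compound average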;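 also: 0% = DMSO untreated cells without growth and 100% = 10 µM 1-NA-PP1 full growth; higher means more yeast growth rescued from 5-FOA killing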). The conditions noted are these: S. cerevisiae cbk1-as DSE1-URA3 strain, 5-FOA growth OD615, 2 d; at 50 µM; stronger effect = higher value.
Experiment [15] in a line: SK-BR-3 cell growth inhibitors, pilot screen, 24 h, human (AID 572;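 active = viability at or below 10% of carrier control in both of two separate runs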;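 also: compound exposure lasted between 18 and 24 h rather than exactly 24 h; 100% = carrier-treated control wells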). The following applies: SK-BR-3 viability, CellTiter-Glo luminescence, at 10 µM, stronger effect = lower value.
The mark [16] stands for this setting: H69AR cells + 2 uM doxorubicin, measured here: viability with 2 uM doxorubicin, stronger effect = lower value.
Setting [17] is: H69AR cells, compound alone cytotoxicity.

Sequence of Receptor tyrosine-protein kinase erbB-2 (Homo sapiens) (P04626 whole entry, looked up): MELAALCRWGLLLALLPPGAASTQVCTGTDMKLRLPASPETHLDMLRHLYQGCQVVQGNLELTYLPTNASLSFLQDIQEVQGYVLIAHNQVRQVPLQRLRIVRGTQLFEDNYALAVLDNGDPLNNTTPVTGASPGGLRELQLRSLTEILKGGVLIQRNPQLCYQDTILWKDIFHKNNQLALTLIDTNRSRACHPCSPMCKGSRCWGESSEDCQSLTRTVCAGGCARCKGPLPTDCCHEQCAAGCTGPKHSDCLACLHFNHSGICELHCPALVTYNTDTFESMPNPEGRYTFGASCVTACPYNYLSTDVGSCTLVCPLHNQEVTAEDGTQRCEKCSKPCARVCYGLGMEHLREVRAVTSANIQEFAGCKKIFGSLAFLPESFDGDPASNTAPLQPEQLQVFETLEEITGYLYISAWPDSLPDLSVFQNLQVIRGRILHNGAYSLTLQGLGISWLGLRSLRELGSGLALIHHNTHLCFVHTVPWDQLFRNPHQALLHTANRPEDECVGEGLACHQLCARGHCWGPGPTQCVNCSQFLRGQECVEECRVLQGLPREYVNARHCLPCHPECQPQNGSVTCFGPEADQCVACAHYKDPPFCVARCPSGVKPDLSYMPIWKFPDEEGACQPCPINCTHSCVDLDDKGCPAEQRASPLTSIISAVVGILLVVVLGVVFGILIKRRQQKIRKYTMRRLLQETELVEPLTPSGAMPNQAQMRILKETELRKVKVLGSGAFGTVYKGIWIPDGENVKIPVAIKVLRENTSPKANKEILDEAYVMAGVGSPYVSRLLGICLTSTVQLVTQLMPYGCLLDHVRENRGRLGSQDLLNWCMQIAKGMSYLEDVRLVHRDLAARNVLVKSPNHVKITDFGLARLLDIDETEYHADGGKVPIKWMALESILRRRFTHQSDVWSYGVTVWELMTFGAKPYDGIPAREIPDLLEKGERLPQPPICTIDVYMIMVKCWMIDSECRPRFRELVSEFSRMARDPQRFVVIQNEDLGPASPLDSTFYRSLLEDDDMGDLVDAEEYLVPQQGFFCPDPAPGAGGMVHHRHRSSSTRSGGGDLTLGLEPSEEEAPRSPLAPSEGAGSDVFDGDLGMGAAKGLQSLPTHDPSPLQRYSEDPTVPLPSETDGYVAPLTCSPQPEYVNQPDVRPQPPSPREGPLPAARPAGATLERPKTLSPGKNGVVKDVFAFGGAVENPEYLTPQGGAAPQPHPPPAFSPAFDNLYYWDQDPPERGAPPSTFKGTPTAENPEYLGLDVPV

In general, viability refers to a read-out of living cells in per cent, often relative to untreated cells. A word on the inhibition: it is the drop in the measured response relative to a control, in per cent. `COc1ccc(C2C(C(=O)Nc3cccnc3)=C(C)Nc3nc(-c4cccs4)nn32)cc1OC` (stereo unspecified): the viability in experiment [1] is 59%; in experiment [3] it was 90.5% (inactive); in experiment [4], 87.8% (inactive); in experiment [5] (setting [16]) it was 75.7%; in experiment [5] (setting [17]) it was 87.8%; in experiment [11], 106% (inactive). For the same compound, the viability in experiment [12] is 95.6% (inactive). The Her2 level in experiment [2] was 94.5% (inactive). Also, the differential viability (reversal) in experiment [5] (H69AR cells + 2 uM doxorubicin) was 12.1% (inactive). Also, the inhibition in experiment [6] is 1.2% (inactive); in experiment [7], -6.17% (inactive); in experiment [13] it was -0.09% (inactive). The growth inhibition in [8] was -9.82% (inactive); in [9], -8.04% (inactive). Also, the viability increase in [10] is -1.12% (inactive). Further, the RAM network inhibition in experiment [14] is -1.11% (inactive).
Turning to `COc1ccccc1N1CCN(C(=O)C2CCN(S(=O)(=O)c3ccc(F)cc3)CC2)CC1`, the viability in [15] was 73% (inactive); in experiment [3], 70.8% (inactive); in experiment [4], 87.5% (inactive); in [5] (setting [16]) it was 80.8%; in experiment [5] (setting [17]) it was 87.5%; in experiment [11] it was 81.2% (inactive). Also, the viability in experiment [12] was 84% (inactive). In addition, the differential viability (reversal) in experiment [5] (H69AR cells + 2 uM doxorubicin) was 6.62% (inactive). Also, the inhibition in experiment [6] was -0.27% (inactive); in [7] it was 8.55% (inactive); in experiment [13], 1.03% (inactive). The values for the growth inhibition in [8] and in experiment [9] were -13.6% (inactive) and -1.89% (inactive), respectively. Besides, the viability increase in experiment [10] was -0.47% (inactive). For the same compound, the RAM network inhibition in experiment [14] was 4.6% (inactive).
With `C/C=C/CSc1nc2c(c(=O)[nH]c(=O)n2C)n1Cc1ccc(C)cc1`, the viability in experiment [1] is 102%; in experiment [15], 102% (inactive); in [4] it was 35.5% (active); in experiment [5] (setting [16]) it was 58.2%; in [5] (setting [17]) it was 35.5%; in [11] it was 84.4% (inactive). Also, the viability in experiment [12] was 69.3% (inactive). Further, the Her2 level in [2] was 98.5% (inactive). In experiment [5] (H69AR cells + 2 uM doxorubicin), the differential viability (reversal) is -22.7% (inactive). Also, the results for the inhibition in experiment [6], in experiment [7] and in experiment [13] were -1.6% (inactive), -0.49% (inactive) and 1.98% (inactive), respectively. Further, the growth inhibition was 0.005% (inactive) in experiment [8] and 1.29% (inactive) in experiment [9]. The viability increase in [10] was -4.39% (inactive). Also, the RAM network inhibition in [14] was 2.77% (inactive).
Regarding `COc1ccc(CCn2c(-c3ccco3)nc3ccccc3c2=O)cc1OC`, the viability in experiment [1] was 73%; in experiment [15], 73% (inactive); in experiment [3], 84.3% (inactive); in [5] (setting [16]), 82.1%; in experiment [5] (setting [17]), 52.8%; in experiment [11], 54.5% (inactive). Further, the viability in [12] was 57.1% (inactive). Besides, in experiment [2], the Her2 level was 89% (inactive). Besides, the differential viability (reversal) in experiment [5] (H69AR cells + 2 uM doxorubicin) is -29.2% (inactive). Further, the inhibition in experiment [6] is -5.95% (inactive); in experiment [7], -0.49% (inactive); in [13], 0.935% (inactive). The growth inhibition in [8] is -7.24% (inactive); in [9], -21.7% (inactive). Further, the viability increase in experiment [10] is -3.68% (inactive). Besides, the RAM network inhibition in experiment [14] is 5.3% (inactive).
For `Cc1nonc1NC(=O)c1ccccc1Br`, the viability in experiment [15] was 101% (inactive); in experiment [3], 95.8% (inactive); in experiment [4], 91.8% (inactive); in experiment [5] (setting [16]), 86.8%; in experiment [5] (setting [17]) it was 91.8%; in experiment [11], 93.7% (inactive). The viability in [12] is 101% (inactive). For the same compound, in experiment [5] (H69AR cells + 2 uM doxorubicin), the differential viability (reversal) was 4.93% (inactive). Also, the inhibition in [6] is -3.6% (inactive); in experiment [7] it was -1.64% (inactive); in experiment [13], 2.3% (inactive). Further, the growth inhibition in experiment [8] was -16.1% (inactive); in [9], -8.82% (inactive). Moreover, the viability increase in experiment [10] was 0.21% (inactive). The RAM network inhibition in experiment [14] was -0.15% (inactive).
As for `O=C(Nc1nc(-c2ccncc2)cs1)C1COc2ccccc2O1` (stereo unspecified), the viability was 83.5% in [1]; 83.5% (inactive) in experiment [15]; 67.2% (inactive) in experiment [3]; 60.6% in experiment [5] (setting [16]); 64.8% in [5] (setting [17]); 85.3% (inactive) in experiment [11]. The viability in [12] was 83.9% (inactive). Besides, in experiment [2], the Her2 level was 99.5% (inactive). In addition, the differential viability (reversal) in experiment [5] (H69AR cells + 2 uM doxorubicin) is 4.21% (inactive). Moreover, the inhibition in experiment [6] was 0.51% (inactive); in experiment [7] it was -8% (inactive); in [13], 0.095% (inactive). In addition, the growth inhibition in experiment [9] is 33.5% (inactive). For the same compound, the viability increase in experiment [10] is -5.71% (inactive). Besides, the RAM network inhibition in [14] was 7.12% (inactive).
In the case of `CC(C)CCSc1nc2c(c(=O)[nH]c(=O)n2C)n1CCCc1ccccc1`, the viability is 87.5% in experiment [1]; 87.5% (inactive) in experiment [15]; 46.7% (inactive) in experiment [3]; 58.9% in experiment [5] (setting [16]); 50% in experiment [5] (setting [17]); 68.8% (inactive) in experiment [11]. Also, the viability in experiment [12] is 59.1% (inactive). Further, the Her2 level in [2] is 71% (inactive). The differential viability (reversal) in [5] (H69AR cells + 2 uM doxorubicin) is -8.95% (inactive). For the same compound, the values for the inhibition in experiment [6], in [7] and in experiment [13] were -3.73% (inactive), 4.17% (inactive) and 3.84% (inactive), respectively. The growth inhibition was -11.8% (inactive) in experiment [8] and -9.37% (inactive) in experiment [9]. For the same compound, the viability increase in experiment [10] is -4.55% (inactive). Moreover, the RAM network inhibition in experiment [14] is 9.02% (inactive).
With `CC(=O)Nc1nnc(SCC(=O)NCC2CCCO2)s1` (stereo unspecified), the viability in experiment [15] is 70% (inactive); in experiment [3] it was 105% (inactive); in experiment [4] it was 96.3% (inactive); in [5] (setting [16]), 92.7%; in [5] (setting [17]), 96.3%; in [11] it was 100% (inactive). In addition, the viability in [12] is 88.6% (inactive). The differential viability (reversal) in [5] (H69AR cells + 2 uM doxorubicin) was 3.56% (inactive). The inhibition in [6] is 0.27% (inactive); in experiment [7], 7.64% (inactive); in experiment [13] it was 0.925% (inactive). Further, the growth inhibition in experiment [8] was -2.62% (inactive); in experiment [9], 2.21% (inactive). Besides, the viability increase in [10] is -1.36% (inactive). Besides, in [14], the RAM network inhibition is -0.72% (inactive).
Regarding `OC1(c2cccc(C(F)(F)F)c2)CCN(c2ccc(-c3ccccc3)nn2)CC1`, the viability in experiment [1] was 71.5%; in experiment [15] it was 71.5% (inactive); in experiment [3], 86.4% (inactive); in experiment [5] (setting [16]) it was 61.9%; in experiment [5] (setting [17]) it was 59%; in experiment [11], 10.7% (active). In addition, the viability in [12] is 46.8% (inactive). For the same compound, in [2], the Her2 level was 78.5% (inactive). In addition, the differential viability (reversal) in experiment [5] (H69AR cells + 2 uM doxorubicin) is -2.92% (inactive). The inhibition is 0.27% (inactive) in experiment [6], 0.98% (inactive) in experiment [7] and 1.11% (inactive) in [13]. Also, the growth inhibition in experiment [8] was -3.31% (inactive); in [9], -9.3% (inactive). Also, the viability increase in experiment [10] is -8.34% (inactive). Moreover, in experiment [14], the RAM network inhibition was 5.46% (inactive).
With `Cc1ccccc1Cn1nc(C)c(NC(=O)c2noc3c2CCc2ccccc2-3)c1C`, the viability was 126% in [1]; 126% (inactive) in experiment [15]; 98.4% (inactive) in [4]; 84.4% in experiment [5] (setting [16]); 98.4% in [5] (setting [17]); 79.5% (inactive) in experiment [11]. For the same compound, the viability in experiment [12] is 85.2% (inactive). In experiment [2], the Her2 level is 61% (inactive). In experiment [5] (H69AR cells + 2 uM doxorubicin), the differential viability (reversal) is 14% (inactive). The results for the inhibition in experiment [6], in experiment [7] and in experiment [13] were 5.77% (inactive), -2.17% (inactive) and 1.23% (inactive), respectively. The figures for the growth inhibition in [8] and in experiment [9] were -6.68% (inactive) and 1.82% (inactive), respectively. Also, the viability increase in experiment [10] was 10.6% (active). Besides, the RAM network inhibition in [14] was 6.54% (inactive).

For the origin of these results see PubChem BioAssay.
